# Assay results reported in PubChem BioAssay (EPA / NIEHS).
# Activity calls are given as the source filed them. How the source made its calls: active means hit-call score of the fitted dose curve at least 0.9, where 1 is the maximum; inactive means score below 0.9.
# What was measured:
# Details in all cases: mRNA level, 48 h; actives raise or lower the signal
# [1] = read-out: Apoptosis regulator Bcl-2 (Homo sapiens) (UniProt P10415); test: LTEA_HepaRG_BCL2: Life Technologies and Expression Analysis (LTEA) Assay for Bcl-2 gene using HepaRG (AID 2283475);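 further: BCL2 transcript by TaqMan qRT-PCR normalised to ACTB GAPDH and POLR2A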
# How it was run: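 Each chemical was tested in duplicate on HepaRG cultures held in serum-free induction medium for 48 h, highest concentration 100 uM with half-log dilutions. Transcript levels came from multiplexed qRT-PCR, normalised to housekeeping genes; activity was scored in either direction relative to DMSO.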
# Caspase-3 (Homo sapiens) = Caspase-3 (Homo sapiens) (UniProt P42574); test: LTEA_HepaRG_CASP3: Life Technologies and Expression Analysis (LTEA) Assay for cysteine-aspartic acid protease (CASP3) using HepaRG (AID 2283477)
# How it was run: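 In HepaRG liver cells dosed for 48 h at up to 100 uM (eight-point, duplicate), CASP3 expression changes are scored by qRT-PCR. Activity is fitted in both directions with 0.5% DMSO as baseline.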
# [2] = read-out: Cytochrome P450 (CYP1A2), CYP1A2 (gene 1544); test: LTEA_HepaRG_CYP1A2: Life Technologies and Expression Analysis (LTEA) Assay for Cytochrome P450 (CYP1A2) using HepaRG (AID 2283479);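 on AC50: TaqMan qRT-PCR transcript level normalized to ACTB GAPDH and POLR2A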
# How it was run: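 Assesses CYP1A2 mRNA in human HepaRG liver cells after 48 h chemical exposure at up to 100 uM. Values come from qRT-PCR with bidirectional curve fitting relative to DMSO.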
# [3] = read-out: cysteine-aspartic acid protease (CASP8), CASP8 (gene 841); test: LTEA_HepaRG_CASP8: Life Technologies and Expression Analysis (LTEA) Assay for cysteine-aspartic acid protease (CASP8) using HepaRG (AID 2283480)
# How it was run: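 Concentration-response in duplicate up to 100 uM (half-log steps, 0.5% DMSO) on differentiated HepaRG cultures for 48 h. Expression change of CASP8 mRNA is determined by TaqMan qRT-PCR with housekeeping-gene normalization.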
# [4] = read-out: Cytochrome P450 (CYP2B6), CYP2B6 (gene 1555); test: LTEA_HepaRG_CYP2B6: Life Technologies and Expression Analysis (LTEA) Assay for Cytochrome P450 (CYP2B6) using HepaRG (AID 2283481)
# How it was run: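 Using 48 h treatment of HepaRG cells in serum-free induction medium, concentrations spanned half-log steps from 100 uM in 0.5% DMSO vehicle. CYP2B6 mRNA induction or loss is scored by qRT-PCR against DMSO.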
# [5] = read-out: Cytochrome P450 2C19 (Homo sapiens) (UniProt P33261); test: LTEA_HepaRG_CYP2C19: Life Technologies and Expression Analysis (LTEA) Assay for CYP2C19 using HepaRG (AID 2283482)
# How it was run: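 Human HepaRG liver cells received test chemicals for 48 h (highest 100 uM, half-log dilutions in 0.5% DMSO). CYP2C19 mRNA induction or loss is read by multiplexed qRT-PCR and fitted in both directions versus vehicle.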
# CYP2C8 (gene 1558) = test: LTEA_HepaRG_CYP2C8: Life Technologies and Expression Analysis (LTEA) Assay for CYP2C8 using HepaRG (AID 2283483)
# How it was run: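 This is a transcriptional endpoint in HepaRG cultures: 48 h exposure, highest concentration 100 uM. CYP2C8 mRNA is quantified by TaqMan qRT-PCR.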
# CYP2C9 (gene 1559) = test: LTEA_HepaRG_CYP2C9: Life Technologies and Expression Analysis (LTEA) Assay for CYP2C9 using HepaRG (AID 2283484)
# How it was run: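 Eight-point concentration-response (highest 100 uM, half-log dilutions) in HepaRG cells for 48 h; CYP2C9 expression by qRT-PCR normalized to ACTB, GAPDH, POLR2A. Bidirectional fit, DMSO baseline.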
# CYP2E1 (gene 1571) = test: LTEA_HepaRG_CYP2E1: Life Technologies and Expression Analysis (LTEA) Assay for CYP2E1 using HepaRG (AID 2283485)
# How it was run: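 Assay uses 48 h exposure of HepaRG hepatic cells, eight concentrations to 100 uM. Expression of CYP2E1 is quantified by TaqMan qRT-PCR with ACTB, GAPDH and POLR2A normalization; curves fitted in both directions relative to vehicle.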
# CYP4A11 (gene 1579) = test: LTEA_HepaRG_CYP4A11: Life Technologies and Expression Analysis (LTEA) Assay for CYP4A11 using HepaRG (AID 2283486)
# How it was run: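 Readout is CYP4A11 mRNA induction or suppression (qRT-PCR, ACTB/GAPDH/POLR2A normalization) in human HepaRG cells after 48 h chemical treatment, concentrations to 100 uM in 0.5% DMSO, fitted bidirectionally against vehicle.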
# [6] = read-out: Cytochrome P450 3A4 (Homo sapiens) (UniProt P08684); test: LTEA_HepaRG_CYP3A4: Life Technologies and Expression Analysis (LTEA) Assay for CYP3A4 using HepaRG (AID 2283487)
# How it was run: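 HepaRG, 48 h exposure, 8-pt CRC from 100 uM (half-log), 0.5% DMSO, duplicates; serum-free induction medium. Readout: CYP3A4 mRNA, qRT-PCR, ACTB/GAPDH/POLR2A normalization. Bidirectional fit vs DMSO.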
# [7] = read-out: DNA damage-inducible transcript 3 (DDIT3), DDIT3 (gene 1649); test: LTEA_HepaRG_DDIT3: Life Technologies and Expression Analysis (LTEA) Assay for DNA damage-inducible transcript 3 (DDIT3) using HepaRG (AID 2283488)
# How it was run: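 Eight-point concentration-response (100 uM highest, half-log dilutions) in HepaRG, 48 h, duplicate wells. Endpoint: qRT-PCR mRNA, normalized (ACTB, GAPDH, POLR2A), bidirectional fitting with DMSO as baseline.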
# [8] = read-out: Pro-epidermal growth factor (Homo sapiens) (UniProt P01133); test: LTEA_HepaRG_EGF: Life Technologies and Expression Analysis (LTEA) Assay for Epidermal growth factor (EGF) using HepaRG (AID 2283489)
# How it was run: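 EGF expression changes in human HepaRG cells are scored by bidirectional fitting relative to 0.5% DMSO controls. Chemicals are tested at eight half-log concentrations up to 100 uM for 48 h in serum-free induction medium.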
# [9] = read-out: Early growth response protein 1 (EGR1) transcription factor, EGR1 (gene 1958); test: LTEA_HepaRG_EGR1: Life Technologies and Expression Analysis (LTEA) Assay for Early growth response protein 1 (EGR1) transcription factor using HepaRG (AID 2283490)
# How it was run: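 EGR1 expression change in human HepaRG after 48 h chemical exposure, assessed by housekeeping-normalized qRT-PCR; concentration-response up to 100 uM, fitted in both directions against DMSO controls.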
# [10] = read-out: Cytochrome P450 3A7 (Homo sapiens) (UniProt P24462); test: LTEA_HepaRG_CYP3A7: Life Technologies and Expression Analysis (LTEA) Assay for CYP3A7 using HepaRG (AID 2283492)
# How it was run: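 Cells were thawed, plated, cultured 48 h, then treated for a further 48 h with chemicals (eight-point half-log series from 100 uM, 0.5% DMSO). RNA was isolated and CYP3A7 expression quantified by qRT-PCR normalised to ACTB, GAPDH and POLR2A.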
# CYP3A5 (gene 1577) = test: LTEA_HepaRG_CYP3A5: Life Technologies and Expression Analysis (LTEA) Assay for CYP3A5 using HepaRG (AID 2283493)
# How it was run: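 Readout was CYP3A5 mRNA by qRT-PCR. HepaRG cultures were exposed for 48 h in serum-free induction medium to chemicals at up to 100 uM, and responses were fitted in both directions relative to DMSO vehicle.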
# [11] = read-out: Fatty Acid-Binding Protein 1 (FABP1), FABP1 (gene 2168); test: LTEA_HepaRG_FABP1: Life Technologies and Expression Analysis (LTEA) Assay for Fatty Acid-Binding Protein 1 (FABP1) using HepaRG (AID 2283494)
# How it was run: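 Values reflect bidirectional concentration-response fitting of FABP1 mRNA change against 0.5% DMSO controls. Human HepaRG cultures received eight half-log doses (top 100 uM) for 48 h; expression quantified by TaqMan qRT-PCR with housekeeping-gene normalization.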
# [12] = read-out: Cytochrome P450 4A22 (Homo sapiens) (UniProt Q5TCH4); test: LTEA_HepaRG_CYP4A22: Life Technologies and Expression Analysis (LTEA) Assay for Cytochrome P450 4A22 (CYP4A22) using HepaRG (AID 2283495)
# How it was run: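 Cryopreserved HepaRG cells, plated and cultured 48 h, then switched to serum-free induction medium and treated 48 h (duplicates, up to 100 uM, half-log steps, 0.5% DMSO). Expression change of CYP4A22 was fitted bidirectionally against vehicle.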
# [13] = read-out: Cytochrome P450 7A1 (Homo sapiens) (UniProt P22680); test: LTEA_HepaRG_CYP7A1: Life Technologies and Expression Analysis (LTEA) Assay for Cytochrome P450 7A1 (CYP7A1) using HepaRG (AID 2283496)
# How it was run: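 Using 0.5% DMSO as vehicle and baseline, chemicals were tested in duplicate over an 8-point range from 100 uM on HepaRG cells for 48 h; qRT-PCR signals were normalised to ACTB, GAPDH and POLR2A.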
# [14] = read-out: Glutathione S-Transferase (GSTA2), GSTA2 (gene 2939); test: LTEA_HepaRG_GSTA2: Life Technologies and Expression Analysis (LTEA) Assay for Glutathione S-Transferase (GSTA2) using HepaRG (AID 2283497)
# How it was run: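 Oxidative-stress marker GSTA2 is quantified by TaqMan qRT-PCR in HepaRG cultures treated 48 h across an eight-point range to 100 uM. Expression is normalized to endogenous controls and compared with 0.5% DMSO vehicle.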
# Chain of Cytochrome P450 2C19 (Homo sapiens) (P33261 whole entry, looked up): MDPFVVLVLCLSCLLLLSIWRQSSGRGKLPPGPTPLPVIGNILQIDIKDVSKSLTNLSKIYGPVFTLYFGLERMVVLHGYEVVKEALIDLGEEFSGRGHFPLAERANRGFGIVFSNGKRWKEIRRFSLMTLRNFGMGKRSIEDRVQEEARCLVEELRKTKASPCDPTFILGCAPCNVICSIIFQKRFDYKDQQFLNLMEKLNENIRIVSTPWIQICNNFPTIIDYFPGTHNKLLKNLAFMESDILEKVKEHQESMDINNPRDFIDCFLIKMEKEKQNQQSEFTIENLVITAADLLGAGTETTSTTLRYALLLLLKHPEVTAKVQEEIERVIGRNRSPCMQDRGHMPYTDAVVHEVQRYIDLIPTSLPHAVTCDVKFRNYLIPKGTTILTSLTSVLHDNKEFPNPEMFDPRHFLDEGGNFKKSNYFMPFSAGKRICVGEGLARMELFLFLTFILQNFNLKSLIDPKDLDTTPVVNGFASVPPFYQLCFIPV
# Chain of Caspase-3 (Homo sapiens) (P42574 whole entry, looked up): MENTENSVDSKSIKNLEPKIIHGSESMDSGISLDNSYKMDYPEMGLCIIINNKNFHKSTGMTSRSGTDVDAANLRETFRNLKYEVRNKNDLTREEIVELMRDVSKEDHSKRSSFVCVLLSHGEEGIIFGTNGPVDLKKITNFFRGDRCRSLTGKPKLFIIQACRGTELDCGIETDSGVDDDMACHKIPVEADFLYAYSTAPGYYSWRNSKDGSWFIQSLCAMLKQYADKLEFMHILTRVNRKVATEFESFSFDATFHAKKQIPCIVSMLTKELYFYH
# Chain of Cytochrome P450 3A7 (Homo sapiens) (P24462 whole entry, looked up): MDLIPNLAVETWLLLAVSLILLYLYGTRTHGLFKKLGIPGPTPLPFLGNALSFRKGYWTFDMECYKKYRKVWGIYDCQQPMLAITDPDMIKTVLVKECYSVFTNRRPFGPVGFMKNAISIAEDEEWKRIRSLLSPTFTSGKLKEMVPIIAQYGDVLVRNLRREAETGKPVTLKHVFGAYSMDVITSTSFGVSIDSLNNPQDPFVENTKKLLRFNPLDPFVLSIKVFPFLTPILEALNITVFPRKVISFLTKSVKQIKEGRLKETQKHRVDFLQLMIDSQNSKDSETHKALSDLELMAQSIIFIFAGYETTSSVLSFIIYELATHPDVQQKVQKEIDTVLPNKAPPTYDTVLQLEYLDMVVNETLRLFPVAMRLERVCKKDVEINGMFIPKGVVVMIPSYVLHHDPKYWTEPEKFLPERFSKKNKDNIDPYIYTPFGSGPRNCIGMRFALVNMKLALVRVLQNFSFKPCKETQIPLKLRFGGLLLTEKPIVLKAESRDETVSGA
# Chain of Cytochrome P450 3A4 (Homo sapiens) (P08684 whole entry, looked up): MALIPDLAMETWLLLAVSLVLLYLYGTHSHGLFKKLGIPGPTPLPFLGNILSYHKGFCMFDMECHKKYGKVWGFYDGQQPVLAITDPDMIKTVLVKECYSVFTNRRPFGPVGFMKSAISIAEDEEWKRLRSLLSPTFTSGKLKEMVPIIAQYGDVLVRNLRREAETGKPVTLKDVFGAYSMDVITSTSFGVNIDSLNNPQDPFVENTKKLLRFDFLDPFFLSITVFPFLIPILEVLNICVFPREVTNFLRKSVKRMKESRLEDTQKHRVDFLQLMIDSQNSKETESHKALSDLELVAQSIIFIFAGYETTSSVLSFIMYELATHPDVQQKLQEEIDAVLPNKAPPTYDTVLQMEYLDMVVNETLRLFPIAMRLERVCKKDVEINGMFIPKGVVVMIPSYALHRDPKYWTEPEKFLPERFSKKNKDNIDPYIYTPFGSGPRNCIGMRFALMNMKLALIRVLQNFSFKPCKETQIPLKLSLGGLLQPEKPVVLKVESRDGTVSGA
# Chain of Apoptosis regulator Bcl-2 (Homo sapiens) (P10415 whole entry, looked up): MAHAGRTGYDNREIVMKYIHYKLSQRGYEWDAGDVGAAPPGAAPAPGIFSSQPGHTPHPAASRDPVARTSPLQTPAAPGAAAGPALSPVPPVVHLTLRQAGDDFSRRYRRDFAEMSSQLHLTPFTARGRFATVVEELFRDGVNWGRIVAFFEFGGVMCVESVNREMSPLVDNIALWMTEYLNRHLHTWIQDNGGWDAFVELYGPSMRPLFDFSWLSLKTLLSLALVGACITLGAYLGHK
smiles,measurement,setting,value
O=C1NS(=O)(=O)c2ccccc21,outcome,[1],inactive
same,outcome,Caspase-3 (Homo sapiens),inactive
same,outcome,[2],inactive
same,outcome,[3],inactive
same,outcome,[4],inactive
same,outcome,[5],inactive
same,outcome,CYP2C8 (gene 1558),inactive
same,outcome,CYP2C9 (gene 1559),inactive
same,outcome,CYP2E1 (gene 1571),inactive
same,outcome,CYP4A11 (gene 1579),inactive
same,outcome,[6],inactive
same,outcome,[7],inactive
same,outcome,[8],inactive
same,outcome,[9],inactive
same,outcome,[10],inactive
same,outcome,CYP3A5 (gene 1577),inactive
same,outcome,[11],inactive
same,outcome,[12],inactive
same,outcome,[13],inactive
same,outcome,[14],inactive
CCCCCCCCCCCCOS(=O)(=O)O,AC50,[1],86.9 µM (active)
same,outcome,Caspase-3 (Homo sapiens),inactive
same,AC50,[2],71.2 µM (active)
same,AC50,[4],94.1 µM (active)
same,AC50,[5],82.1 µM (active)
same,AC50,CYP2C9 (gene 1559),79 µM (active)
same,AC50,CYP2E1 (gene 1571),92.9 µM (active)
same,AC50,[7],71.9 µM (active)
same,outcome,[8],inactive
same,outcome,[9],inactive
same,outcome,CYP3A5 (gene 1577),inactive
same,AC50,[11],87.6 µM (active)
CN(Cc1cnc2nc(N)nc(N)c2n1)c1ccc(C(=O)N[C@@H](CCC(=O)O)C(=O)O)cc1,outcome,[1],inactive
same,outcome,Caspase-3 (Homo sapiens),inactive
same,AC50,[2],0.0974 µM (active)
same,outcome,[3],inactive
same,AC50,[4],0.16 µM (active)
same,outcome,[5],inactive
same,outcome,CYP2C8 (gene 1558),inactive
same,AC50,CYP2E1 (gene 1571),0.222 µM (active)
same,outcome,CYP4A11 (gene 1579),inactive
same,outcome,[6],inactive
same,outcome,[7],inactive
same,outcome,[8],inactive
same,AC50,[9],121 nM (active)
same,outcome,[10],inactive
same,AC50,CYP3A5 (gene 1577),98.5 nM (active)
same,AC50,[11],0.322 µM (active)
same,outcome,[12],inactive
same,AC50,[13],233 nM (active)
same,AC50,[14],264 nM (active)
OCC(CO)(CBr)CBr,outcome,Caspase-3 (Homo sapiens),inactive
same,outcome,[2],inactive
same,outcome,[3],inactive
same,outcome,[4],inactive
same,outcome,[5],inactive
same,outcome,CYP2C8 (gene 1558),inactive
same,outcome,CYP2C9 (gene 1559),inactive
same,outcome,CYP2E1 (gene 1571),inactive
same,AC50,CYP4A11 (gene 1579),411 nM (active)
same,outcome,[6],inactive
same,outcome,[7],inactive
same,outcome,[8],inactive
same,outcome,[9],inactive
same,outcome,[10],inactive
same,outcome,CYP3A5 (gene 1577),inactive
same,outcome,[11],inactive
same,outcome,[12],inactive
same,outcome,[13],inactive
same,outcome,[14],inactive
